Measurements from the supplement of paper PMC6555819.

Each sequence was assayed on VDR:RXRa (NR concentration 270 nM, RXRa partner concentration 90 nM) (assay: PBM binding z-score (relative to random genomic background probes); higher = stronger binding; sequences stand for … in GC…GCGATTGACAGCGTAGAATGAAGG).
Procedure: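 Protein-binding microarray (Agilent 4x180K custom design, double-stranded 60-nt probes: 5' GC cap, 34-nt variable region, 24-nt constant primer region; full probe sequence given). Purified or IVT nuclear receptor:RXRα heterodimers (3:1 NR:RXRα, mostly 270:90 nM) or homodimers were incubated for 1 h in PBS with 2% milk and no ligand, then detected with Alexa488 antibodies. Fluorescence from o1-orientation probes (~5 replicates averaged) was converted to z-scores against 500 random hg19 background probes. Variable regions are seed direct-repeat (DR0–DR5) sites, all their single-nucleotide variants and half-site ablations.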
GCTGCTAGTTCAACTGATGGTCAGCTAAAGCTCG gave a PBM binding z-score of 0.168.
With TGTATGAGGTTAAAGATCAGGGAACGTGGCGTCG the PBM binding z-score was 2.15.
AGAATGAGGTTACCAAAGTTCAGGGAAACGCTTG showed a PBM binding z-score of 5.53.
TTACCAAGGTGAAAGGTCGTTGCTGCACGCCTTG showed a PBM binding z-score of 3.19.
CCGAGGAGGTTACGAGGGGGCATTCAGTGCGAAT gave a PBM binding z-score of 6.29.
AATACAGGGTCATCGTACGCCAGAGTACGCACAG gave a PBM binding z-score of 5.2.
With CGTCAAAGTTCAAGGTCACGTAACAGAAAGCAGC the PBM binding z-score was 5.84.
Work on CGAACGAGGTCATTGACAGGACAGTGAATAGTAA yielded a PBM binding z-score of 5.64.
In the case of AATACAGGGTCATCTTAGGCCAGAGTACGCACAG, the PBM binding z-score is reported as 5.31.
In the case of AGAATGGGGTTATACGTAGATCAGGGAAGAAAGT, the PBM binding z-score is reported as 3.03.
For AGAATGAGGTCAAGATCAGGGAAACAGAATACAT, the PBM binding z-score was 4.93.
Work on ATATGTAGGTTAGCTGAGGTCATTCAGACTAGGC yielded a PBM binding z-score of 6.12.
With CGAACAAGGTCATCCAGGACAGTGAATACATTGA the PBM binding z-score was 6.39.
Sequence CGTCAAAGGTCAAGGTCAGTGAAAGAGACTCGAA has a PBM binding z-score of 5.77.
CCGAGTAGGTTACTAGGGGGCATTCAGTGCGAAT gave a PBM binding z-score of 5.13.
TCTTGTAGATCGATAGAGGTTAAGAAAGTGCGCT was tested, and the PBM binding z-score was 1.45.
CAAAATAGGTCACAGAGGTCAAAGTCCGTGCGTA showed a PBM binding z-score of 8.21.
Sequence CCTACTGGGCCAAAAAGGTCATTGATGCCGATAA has a PBM binding z-score of 4.83.
In the case of CGTCCAAGGTCAAAGGTCAATGAAGAGATGACGG, the PBM binding z-score is reported as 7.06.
Sequence CCTTACGGGTCCCTCCAGGTTATAGCATCGGAGT has a PBM binding z-score of 0.0642.
CCTAGTTGTTCAGGAGGTCACACACCGGATATGA gave a PBM binding z-score of 3.9.
TCTAGTTGGTCACGGAGGTCACAAACGACGGGTA showed a PBM binding z-score of 5.62.
ATCGAAAGGTCGAAGGTGAGCATACCCACCCGAA gave a PBM binding z-score of 2.63.
With GCTGCGAGGTCAACTGATGGTCAGCTAAAGCTCG the PBM binding z-score was 5.48.
TCTTGTAGATCAACAGGAGGTTAATAAAGATCGA gave a PBM binding z-score of 0.648.
CCTGCTAGGTCAAAGGTCAGCTAAAGCAGCTCGC gave a PBM binding z-score of 5.81.
TAGCCTAGGTTATGGGCCAGTATACCACGCGAAC gave a PBM binding z-score of -0.0238.
CGAACTAGGTCGCCAGGACAGTGAAGAGGTTGGA gave a PBM binding z-score of -0.0336.
For CGAACTAGGTCGTCCAGGACAGTGAATACATTGA, the PBM binding z-score was 1.65.
Work on CCTACGGGGCCACGAAAGGTCATTGATTCAGTGA yielded a PBM binding z-score of 5.53.
Work on TTGCCAAGGTGAAAGGTCGTTGATGCACGCCTTG yielded a PBM binding z-score of 3.23.
Sequence CGAACGAGGTCAAAGGACAGTGAAAGGCGACGTA has a PBM binding z-score of 5.02.
GCTGCTAGGTCAACTGATGGCCAGCTAAAGCTCG showed a PBM binding z-score of 1.14.
TTACCAAGGTCAAGGTCGTTGATCCCTCTGTAGA was tested, and the PBM binding z-score was 5.5.
GCTGCTAGGTCAACTGATGGTCACCTAAAGCTCG showed a PBM binding z-score of 2.05.
GGAACGAGGTCAAGTTGATAGCAGAGTTTGATGG gave a PBM binding z-score of 5.84.
With CCTTAGGGGTCAAGGTTATAGCACGGGTGGTACG the PBM binding z-score was 6.11.
For CACACTAGGTCACAGAGGTCAAAGTCCGTGCGTA, the PBM binding z-score was 8.14.
TCTCGGAGGACACCAAAGGTCAGAGCTCGACATC was tested, and the PBM binding z-score was 3.38.
CGTCCAAGGTCAGCGGGTCAGTGAAAGCGACGTG was tested, and the PBM binding z-score was 4.57.
